Here are results for 87 sequences from article PMC10668032, “Altered binding affinity of SIX1-Q177R correlates with enhanced WNT5A and WNT pathway effector expression in Wilms tumor”.

The full ranking holds about 33,000 sequences; the median of “e-score” is about -0.053, and the highest 2% start at about 0.38. This is one part of a sample in which the highest values are shown more often than they occur.

The target of this test is T1, SIX1 homeodomain (reference allele) (human, UniProt Q15475 108-198).
T1 sequence: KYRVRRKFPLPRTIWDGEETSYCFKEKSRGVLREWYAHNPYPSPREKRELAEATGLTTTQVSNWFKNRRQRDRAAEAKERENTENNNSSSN
The experiment in a line: universal protein binding microarray; Universal all-10-mer PBM (8x60K, AMADID 030236), 300 nM GST-tagged protein, Alexa Fluor 488 anti-GST; buffer, salt, pH and temperature not stated (as in Berger); high values mean tight binding. Particulars: protein: ivt; tags: N-terminal GST; dsDNA, one strand shown. The method, boiled down:
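GST-tagged homeodomains were made by in vitro transcription/translation and quantified by anti-GST western blot against a recombinant GST standard curve. They were applied in duplicate at 300 nM final concentration to universal 'all 10-mer' protein binding microarrays (8×60K format). Binding was quantified as 8-mer E-scores with the Universal PBM Analysis Suite.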
CGGGTATC: the binding signal was 0.487 ± 0.00716 E-score.
As for ACCGGATC, the binding signal was 0.417 ± 0.0393 E-score.
As for AGGGGCGG, the binding signal came to 0.174 ± 0.127 E-score.
CTATAATC: the binding signal was 0.157 ± 0.0879 E-score.
In the case of GAATCCCA, the binding signal turned out to be 0.165 ± 0.0648 E-score.
Regarding CCCGCGGA, the binding signal was 0.205 ± 0.00383 E-score.
The result for AATACCTG reads 0.178 ± 0.0145 E-score.
For the sequence GAGGTATC, the binding signal is 0.4767 ± 0.00464 E-score.
For the sequence GATCTCGC, the binding signal turned out to be 0.254 ± 0.0311 E-score.
As to ATCGCTTG, the binding signal was found to be 0.156 ± 0.032 E-score.
On to ATCGACAC, for which the binding signal worked out at 0.306 ± 0.0819 E-score.
For the sequence CCGGTATC, the binding signal was determined as 0.465 ± 0.014 E-score.
As to AGATCACC, the binding signal is 0.317 ± 0.00333 E-score.
Turning to ATCAGGGG, the binding signal worked out at 0.307 ± 0.019 E-score.
AGATATGA: the binding signal is 0.291 ± 0.0439 E-score.
GGGATAAC: the binding signal worked out at 0.303 ± 0.0153 E-score.
As for ACCCGATC, the binding signal turned out to be 0.372 ± 0.0497 E-score.
Then GACACCCA, with 0.396 ± 0.0322 E-score.
With AACACCGC, the binding signal is 0.293 ± 0.041 E-score.
Turning to GGGTATGA, the binding signal was 0.27 ± 0.0161 E-score.
Then ATATCTTA, with 0.345 ± 0.0615 E-score.
As for GCCAGATA, the binding signal turned out to be 0.213 ± 0.0509 E-score.
On to GTAGATAC, for which the binding signal was found to be 0.289 ± 0.0214 E-score.
In the case of GATAATGC, the binding signal is 0.16 ± 0.00226 E-score.
With AGCCGGCT, the binding signal was found to be 0.1726 ± 0.000438 E-score.
In the case of CCTGATAG, the binding signal was found to be 0.266 ± 0.022 E-score.
ATCCGTAG: the binding signal was 0.225 ± 0.00492 E-score.
ATACCGAT: the binding signal was 0.3532 ± 0.00127 E-score.
Turning to CGGTGTAG, the binding signal was 0.297 ± 0.025 E-score.
For the sequence CGGGATTA, the binding signal was found to be 0.263 ± 0.0233 E-score.
The result for ATGCACTA reads 0.159 ± 0.065 E-score; that for ATCATACC, 0.351 ± 0.0212 E-score.
Then CGAGGGGA, with 0.164 ± 0.0583 E-score; and CTATATCA, with 0.412 ± 0.033 E-score; and ATCGTGAG, with 0.26 ± 0.00974 E-score.
For the sequence CCTTGATA, the binding signal amounted to 0.317 ± 0.0459 E-score.
GCTGATCC: the binding signal was determined as 0.425 ± 0.0138 E-score.
Turning to ATGATCAG, the binding signal was determined as 0.229 ± 0.031 E-score.
The result for GATATGAA reads 0.259 ± 0.0356 E-score.
Consider ATCGTGTC, for which the binding signal stood at 0.274 ± 0.0122 E-score.
Then TCGATACA, with 0.348 ± 0.00588 E-score.
Then GGAGATAC, with 0.41 ± 0.00953 E-score.
As to AGTATAGA, the binding signal came to 0.195 ± 0.0499 E-score.
With CATATTAG, the binding signal came out at 0.191 ± 0.0531 E-score.
On to CCTATCCA, for which the binding signal was 0.232 ± 0.0293 E-score.
Take ACGTGATA: the binding signal stood at 0.344 ± 0.0436 E-score.
Consider GGATTAAA, for which the binding signal is 0.231 ± 0.111 E-score.
For the sequence AGCGATAT, the binding signal stood at 0.42 ± 0.0465 E-score.
In the case of ATCAACAA, the binding signal worked out at 0.222 ± 0.0259 E-score.
Turning to GAATGATC, the binding signal turned out to be 0.306 ± 0.0507 E-score.
For CAAGGATA, the binding signal came to 0.342 ± 0.00822 E-score.
On to TGTATACA, for which the binding signal was determined as 0.3188 ± 0.000346 E-score.
As for CTATACCA, the binding signal came out at 0.245 ± 0.018 E-score.
In the case of CAGGTGTC, the binding signal is 0.394 ± 0.0354 E-score.
As for CATAATAC, the binding signal amounted to 0.34 ± 0.0222 E-score.
On to AGGGATGA, for which the binding signal came out at 0.176 ± 0.025 E-score.
With ACCGGAGA, the binding signal worked out at 0.201 ± 0.00786 E-score.
The result for ACTTGTAT reads 0.246 ± 0.0178 E-score.
As for ACTGATCT, the binding signal was determined as 0.34 ± 0.0165 E-score.
Then AGACCCGA, with 0.196 ± 0.0537 E-score; and GTATGATA, with 0.426 ± 0.00336 E-score; and ATACACGA, with 0.234 ± 0.00563 E-score.
Take CAATATCC: the binding signal is 0.37 ± 0.00402 E-score.
Then CGGATTGA, with 0.305 ± 0.0268 E-score; and AATTGTAT, with 0.162 ± 0.0456 E-score; and CGTCTCGC, with 0.167 ± 0.0173 E-score.
Consider AGCGATCC, for which the binding signal was found to be 0.356 ± 0.0223 E-score.
With TCGTCTCA, the binding signal was 0.22 ± 0.0818 E-score.
AGGATAAC: the binding signal is 0.211 ± 0.00987 E-score.
For the sequence ACTATCTA, the binding signal was 0.154 ± 0.0178 E-score.
The result for ATTGATAC reads 0.465 ± 0.0161 E-score.
Regarding ATACGGAT, the binding signal stood at 0.4254 ± 0.00356 E-score.
The result for CAGGGATC reads 0.42 ± 0.0412 E-score.
Then CGCGGATA, with 0.3882 ± 0.00207 E-score; and ACCGCTAT, with 0.216 ± 0.0322 E-score.
AAATCCGG: the binding signal turned out to be 0.244 ± 0.0271 E-score.
Consider GAGGGATA, for which the binding signal was 0.412 ± 0.00552 E-score.
With GATACAGC, the binding signal amounted to 0.395 ± 0.00544 E-score.
As for AAGGATCG, the binding signal worked out at 0.349 ± 0.00351 E-score.
For GATCGACC, the binding signal was determined as 0.162 ± 0.12 E-score.
For AATCCGCT, the binding signal was determined as 0.191 ± 0.0498 E-score.
Consider GTATTAAC, for which the binding signal was found to be 0.272 ± 0.0619 E-score.
With ACAGGATA, the binding signal amounted to 0.236 ± 0.0392 E-score.
As for TATATAAA, the binding signal came to 0.197 ± 0.00308 E-score.
Consider CTGGATAC, for which the binding signal was found to be 0.387 ± 0.0256 E-score.
Then ACGATATA, with 0.296 ± 0.0641 E-score.
Consider AGTATCGG, for which the binding signal worked out at 0.4293 ± 0.0041 E-score.
